# Source: the supplement of paper PMC12645437, “Orthogonal IMiD-Degron Pairs Induce Selective Protein Degradation in Cells” (ACS Chemical Biology, 2025)
# The full ranking holds about 8,300 sequences; the median of “log2 fold change of degron read counts, EGFP-low vs EGFP+ sorted cells (limma voom), compound-induced degradation” is about -1.1, and the highest 2% start at about 3.2. This excerpt belongs to a sample that is enriched for the highest values.
# T1: CRBN, Q96SW2
# T1 chain: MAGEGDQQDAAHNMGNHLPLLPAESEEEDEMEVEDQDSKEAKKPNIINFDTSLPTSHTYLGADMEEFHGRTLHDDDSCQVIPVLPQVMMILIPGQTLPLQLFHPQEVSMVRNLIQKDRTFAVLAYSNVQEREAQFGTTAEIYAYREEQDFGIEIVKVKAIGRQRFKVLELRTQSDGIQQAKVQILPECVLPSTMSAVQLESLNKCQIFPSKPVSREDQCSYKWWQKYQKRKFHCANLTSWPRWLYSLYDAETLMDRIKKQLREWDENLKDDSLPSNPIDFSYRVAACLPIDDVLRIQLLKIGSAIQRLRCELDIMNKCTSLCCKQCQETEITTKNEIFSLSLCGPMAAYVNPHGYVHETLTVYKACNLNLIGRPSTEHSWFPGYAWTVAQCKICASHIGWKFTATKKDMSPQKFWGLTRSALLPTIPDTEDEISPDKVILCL
# Biological target: T1, CRBN, Q96SW2
# Assay: log2 fold change of degron read counts, EGFP-low vs EGFP+ sorted cells (limma voom), compound-induced degradation; higher = more compound-induced degradation of the degron-EGFP fusion; degrons are variants of IKZF1/3 zinc finger 2; compound dose not given here
# Conditions: Jurkat, 18 h
# [1] = compound: compound 19 (5-tert-butyl-thalidomide)
# [2] = compound: compound 22 (5-morpholino-thalidomide)
# [3] = compound: compound 33 (diphenyl IMiD analogue)
# 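Also: pooled lentiviral library of zinc finger degron-EGFP fusions in mCherry-positive Jurkat cells, FACS-sorted after compound exposure, with degron abundance counted by next-generation sequencing.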
sequence,measurement,setting,value
"FNCSVCGHVFTQKGNLLRHIKL [46F_47N_49S_50V_52G_53H_54V_55F_67L_, Q9UKT9]",log2 fold change of degron read counts,[1],-2.33
same,log2 fold change of degron read counts,[2],-2.79
same,log2 fold change of degron read counts,[3],-2.91
same,log2 fold change of degron read counts,compound: thalidomide,-2.16
"FGCDICGALFTQKGNLLRHIKL [46F_47G_49D_50I_52G_53A_54L_55F_67L_, Q9UKT9]",log2 fold change of degron read counts,[1],0.711
same,log2 fold change of degron read counts,[2],-0.455
same,log2 fold change of degron read counts,[3],0.626
same,log2 fold change of degron read counts,compound: thalidomide,-1.25
"FECPICGREFTQKGNLLRHIKL [46F_47E_49P_50I_52G_53R_54E_55F_67L_, Q9UKT9]",log2 fold change of degron read counts,[1],-3.21
same,log2 fold change of degron read counts,[2],-2.49
same,log2 fold change of degron read counts,[3],-0.551
same,log2 fold change of degron read counts,compound: thalidomide,0.22
"FFCDVCGAMFTQKGNLLRHIKL [46F_47F_49D_50V_52G_53A_54M_55F_67L_, Q9UKT9]",log2 fold change of degron read counts,[1],1.26
same,log2 fold change of degron read counts,[2],0.949
same,log2 fold change of degron read counts,[3],-0.289
same,log2 fold change of degron read counts,compound: thalidomide,-2.16
"LCCPICGFECTQKGNLLRHIKL [46L_47C_49P_50I_52G_53F_54E_55C_67L_, Q9UKT9]",log2 fold change of degron read counts,[1],0.863
same,log2 fold change of degron read counts,[2],1.38
same,log2 fold change of degron read counts,[3],1.36
same,log2 fold change of degron read counts,compound: thalidomide,2.2
"LYCEICGFCCTQKGNLLRHIKL [46L_47Y_49E_50I_52G_53F_54C_55C_67L_, Q9UKT9]",log2 fold change of degron read counts,[1],3.35
same,log2 fold change of degron read counts,[2],3.28
same,log2 fold change of degron read counts,[3],3.07
same,log2 fold change of degron read counts,compound: thalidomide,1.36
"LSCEICGFCCTQKGNLLRHIKL [46L_47S_49E_50I_52G_53F_54C_55C_67L_, Q9UKT9]",log2 fold change of degron read counts,[1],1.68
same,log2 fold change of degron read counts,[2],1.58
same,log2 fold change of degron read counts,[3],0.957
same,log2 fold change of degron read counts,compound: thalidomide,0.73
"LWCEICGFCCTQKGNLLRHIKL [46L_47W_49E_50I_52G_53F_54C_55C_67L_, Q9UKT9]",log2 fold change of degron read counts,[1],2.9
same,log2 fold change of degron read counts,[2],3.31
same,log2 fold change of degron read counts,[3],2.14
same,log2 fold change of degron read counts,compound: thalidomide,0.752
"LDCEICGFCCTQKGNLLRHIKL [46L_47D_49E_50I_52G_53F_54C_55C_67L_, Q9UKT9]",log2 fold change of degron read counts,[1],-1.71
same,log2 fold change of degron read counts,[2],-2.74
same,log2 fold change of degron read counts,[3],-1.75
same,log2 fold change of degron read counts,compound: thalidomide,-1.36
"LVCEICGFCCTQKGNLLRHIKL [46L_47V_49E_50I_52G_53F_54C_55C_67L_, Q9UKT9]",log2 fold change of degron read counts,[1],1.06
same,log2 fold change of degron read counts,[2],1.69
same,log2 fold change of degron read counts,[3],1.86
same,log2 fold change of degron read counts,compound: thalidomide,2.44
"LFCEICGFCCTQKGNLLRHIKL [46L_47F_49E_50I_52G_53F_54C_55C_67L_, Q9UKT9]",log2 fold change of degron read counts,[1],3.37
same,log2 fold change of degron read counts,[2],3.39
same,log2 fold change of degron read counts,[3],2.01
same,log2 fold change of degron read counts,compound: thalidomide,1.32
"LCCEICGFCCTQKGNLLRHIKL [46L_47C_49E_50I_52G_53F_54C_55C_67L_, Q9UKT9]",log2 fold change of degron read counts,[1],0.944
same,log2 fold change of degron read counts,[2],0.646
same,log2 fold change of degron read counts,[3],1.13
same,log2 fold change of degron read counts,compound: thalidomide,1.21
"LNCEICGFCCTQKGNLLRHIKL [46L_47N_49E_50I_52G_53F_54C_55C_67L_, Q9UKT9]",log2 fold change of degron read counts,[1],0.295
same,log2 fold change of degron read counts,[2],-0.862
same,log2 fold change of degron read counts,[3],-1.01
same,log2 fold change of degron read counts,compound: thalidomide,-0.716
"LACEICGFCCTQKGNLLRHIKL [46L_47A_49E_50I_52G_53F_54C_55C_67L_, Q9UKT9]",log2 fold change of degron read counts,[1],2.01
same,log2 fold change of degron read counts,[2],0.96
same,log2 fold change of degron read counts,[3],-0.0283
same,log2 fold change of degron read counts,compound: thalidomide,-0.106
"FNCNICGACFTQKGNLLRHIKL [46F_47N_49N_50I_52G_53A_54C_55F_67L_, Q9UKT9]",log2 fold change of degron read counts,[1],0.853
same,log2 fold change of degron read counts,[2],-0.00319
same,log2 fold change of degron read counts,[3],0.551
same,log2 fold change of degron read counts,compound: thalidomide,-0.352
"FTCSVCGHAFTQKGNLLRHIKL [46F_47T_49S_50V_52G_53H_54A_55F_67L_, Q9UKT9]",log2 fold change of degron read counts,[1],-2.6
same,log2 fold change of degron read counts,[2],-3.26
same,log2 fold change of degron read counts,[3],-2.56
same,log2 fold change of degron read counts,compound: thalidomide,-2.32
"FMCNQCGAIFTQKGNLLRHIKL [46F_47M_49N_50Q_52G_53A_54I_55F_67L_, Q9UKT9]",log2 fold change of degron read counts,[1],-1.99
same,log2 fold change of degron read counts,[2],-2.22
same,log2 fold change of degron read counts,[3],-1.03
same,log2 fold change of degron read counts,compound: thalidomide,-1.47
"FECPICGHRFTQKGNLLRHIKL [46F_47E_49P_50I_52G_53H_54R_55F_67L_, Q9UKT9]",log2 fold change of degron read counts,[1],-2.87
same,log2 fold change of degron read counts,[2],-2.87
same,log2 fold change of degron read counts,[3],-1.63
same,log2 fold change of degron read counts,compound: thalidomide,-0.824
"LHCEICGFCCTQKGNLLRHIKL [46L_47H_49E_50I_52G_53F_54C_55C_67L_, Q9UKT9]",log2 fold change of degron read counts,[1],1.84
same,log2 fold change of degron read counts,[2],1.64
same,log2 fold change of degron read counts,[3],1.25
same,log2 fold change of degron read counts,compound: thalidomide,0.874
"FYCEICGRTFTQKGNLLRHIKL [46F_47Y_49E_50I_52G_53R_54T_55F_67L_, Q9UKT9]",log2 fold change of degron read counts,[1],0.432
same,log2 fold change of degron read counts,[2],1.09
same,log2 fold change of degron read counts,[3],0.33
same,log2 fold change of degron read counts,compound: thalidomide,-1.02
"FYCNQCGHVFTQKGNLLRHIKL [46F_47Y_49N_50Q_52G_53H_54V_55F_67L_, Q9UKT9]",log2 fold change of degron read counts,[1],-2.11
same,log2 fold change of degron read counts,[2],-2.08
same,log2 fold change of degron read counts,[3],-2.48
same,log2 fold change of degron read counts,compound: thalidomide,-1.76
"FHCPVCGAFFTQKGNLLRHIKL [46F_47H_49P_50V_52G_53A_54F_55F_67L_, Q9UKT9]",log2 fold change of degron read counts,[1],0.94
same,log2 fold change of degron read counts,[2],0.598
same,log2 fold change of degron read counts,[3],1.1
same,log2 fold change of degron read counts,compound: thalidomide,-0.224
"FWCEICGAYFTQKGNLLRHIKL [46F_47W_49E_50I_52G_53A_54Y_55F_67L_, Q9UKT9]",log2 fold change of degron read counts,[1],3.24
same,log2 fold change of degron read counts,[2],2.92
same,log2 fold change of degron read counts,[3],1.88
same,log2 fold change of degron read counts,compound: thalidomide,0.14
"FRCEICGAYFTQKGNLLRHIKL [46F_47R_49E_50I_52G_53A_54Y_55F_67L_, Q9UKT9]",log2 fold change of degron read counts,[1],-0.965
same,log2 fold change of degron read counts,[2],-0.721
same,log2 fold change of degron read counts,[3],0.747
same,log2 fold change of degron read counts,compound: thalidomide,1.98
"FGCEICGAYFTQKGNLLRHIKL [46F_47G_49E_50I_52G_53A_54Y_55F_67L_, Q9UKT9]",log2 fold change of degron read counts,[1],1.74
same,log2 fold change of degron read counts,[2],0.231
same,log2 fold change of degron read counts,[3],2.58
same,log2 fold change of degron read counts,compound: thalidomide,0.883
"FYCEICGAYFTQKGNLLRHIKL [46F_47Y_49E_50I_52G_53A_54Y_55F_67L_, Q9UKT9]",log2 fold change of degron read counts,[1],3.25
same,log2 fold change of degron read counts,[2],2.89
same,log2 fold change of degron read counts,[3],2.12
same,log2 fold change of degron read counts,compound: thalidomide,0.307
"FACEICGAYFTQKGNLLRHIKL [46F_47A_49E_50I_52G_53A_54Y_55F_67L_, Q9UKT9]",log2 fold change of degron read counts,[1],3.17
same,log2 fold change of degron read counts,[2],1.39
same,log2 fold change of degron read counts,[3],0.71
same,log2 fold change of degron read counts,compound: thalidomide,0.202
"FICEICGAYFTQKGNLLRHIKL [46F_47I_49E_50I_52G_53A_54Y_55F_67L_, Q9UKT9]",log2 fold change of degron read counts,[1],-0.272
same,log2 fold change of degron read counts,[2],1.41
same,log2 fold change of degron read counts,[3],2.34
same,log2 fold change of degron read counts,compound: thalidomide,2.12
